One sequence from paper PMC7862700, “An all-to-all approach to the identification of sequence-specific readers for epigenetic DNA modifications on cytosine” can be followed below.

Experiment in all cases: DAPPL (digital affinity profiling via proximity ligation, sequencing); 10 mM Tris-HCl pH 7.5, 50 mM NaCl, 1 mM DTT, 4% glycerol, room temperature, 30 min; GST-TFs on glutathione beads, 16-mer random dsDNA library, 0.1% formaldehyde crosslink after washing; high values mean tight binding
Details in all cases: protein: recombinant; tags: N-terminal GST; dsDNA, one strand shown

One assay deals with T1, FLI1 (Homo sapiens, UniProt Q01543 1-452).
T1 sequence: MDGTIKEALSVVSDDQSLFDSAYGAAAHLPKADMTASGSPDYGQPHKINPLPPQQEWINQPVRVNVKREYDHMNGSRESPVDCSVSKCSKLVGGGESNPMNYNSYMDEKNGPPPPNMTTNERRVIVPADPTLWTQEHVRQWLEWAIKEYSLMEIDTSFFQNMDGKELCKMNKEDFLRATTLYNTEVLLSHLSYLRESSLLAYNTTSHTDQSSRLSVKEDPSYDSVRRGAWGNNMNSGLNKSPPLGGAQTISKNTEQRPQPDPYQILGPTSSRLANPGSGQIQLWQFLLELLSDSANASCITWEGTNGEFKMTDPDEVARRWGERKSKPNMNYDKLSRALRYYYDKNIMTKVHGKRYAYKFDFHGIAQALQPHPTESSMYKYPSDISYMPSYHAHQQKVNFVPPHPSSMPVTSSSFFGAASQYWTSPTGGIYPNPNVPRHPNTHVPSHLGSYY
Put shortly: (§1)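 Each value of binding signal is a hexamer's read frequency for a factor divided by the same hexamer's frequency in the tag-only sample. Barcoded, bead-captured GST fusions of human transcription factors made in yeast were pooled with that sample and incubated with 200 nmole of a random double-stranded 16-mer DNA library in Tris/NaCl/DTT/glycerol buffer at room temperature for 30 min. Washing, 0.1% formaldehyde crosslinking, proximity ligation, PCR and Illumina NextSeq500 sequencing followed.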

The target in a further assay is T2, ELK1 (Homo sapiens, UniProt P19419 1-428).
T2 sequence: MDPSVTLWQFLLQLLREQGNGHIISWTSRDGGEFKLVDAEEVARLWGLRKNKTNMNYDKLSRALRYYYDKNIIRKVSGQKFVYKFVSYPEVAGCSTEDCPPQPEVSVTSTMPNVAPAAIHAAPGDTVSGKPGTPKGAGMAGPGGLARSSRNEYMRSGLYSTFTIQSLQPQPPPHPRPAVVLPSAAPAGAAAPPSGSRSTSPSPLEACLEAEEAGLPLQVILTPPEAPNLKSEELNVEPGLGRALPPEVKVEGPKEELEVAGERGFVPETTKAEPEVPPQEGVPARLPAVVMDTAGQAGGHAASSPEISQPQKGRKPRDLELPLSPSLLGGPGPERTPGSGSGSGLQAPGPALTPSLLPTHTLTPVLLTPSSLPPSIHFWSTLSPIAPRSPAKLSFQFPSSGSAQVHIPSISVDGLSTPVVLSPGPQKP
Put shortly:
as §1

Another assay has as its target ELF1 (Homo sapiens, UniProt P32519 1-619). Put shortly: as §1
In another assay the target is T3, EHF (Homo sapiens, UniProt Q9NZC4 1-300).
T3 sequence: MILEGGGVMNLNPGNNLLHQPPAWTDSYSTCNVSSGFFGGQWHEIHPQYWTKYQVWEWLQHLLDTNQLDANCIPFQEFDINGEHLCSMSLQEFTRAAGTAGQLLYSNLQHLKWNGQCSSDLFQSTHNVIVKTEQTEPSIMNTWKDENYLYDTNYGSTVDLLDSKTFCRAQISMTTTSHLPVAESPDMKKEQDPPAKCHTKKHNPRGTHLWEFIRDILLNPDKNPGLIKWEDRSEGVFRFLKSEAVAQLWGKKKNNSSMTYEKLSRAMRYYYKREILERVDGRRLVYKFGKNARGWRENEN
The method, boiled down: as §1

A further assay has as its target SPIB (Homo sapiens, UniProt Q01892 1-262). Put shortly: as §1
In a further assay the target is T4, SPIC (Homo sapiens, UniProt Q8N5J4 1-248).
T4 sequence: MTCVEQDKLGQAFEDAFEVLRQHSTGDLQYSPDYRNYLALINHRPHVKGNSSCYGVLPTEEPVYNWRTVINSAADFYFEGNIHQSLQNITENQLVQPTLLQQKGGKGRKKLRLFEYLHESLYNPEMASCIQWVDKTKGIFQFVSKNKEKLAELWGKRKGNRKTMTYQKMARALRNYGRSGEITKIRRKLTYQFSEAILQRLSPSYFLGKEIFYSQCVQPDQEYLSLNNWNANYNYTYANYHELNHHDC
Put shortly:
as §1

In the next assay the target is ELF4 (Homo sapiens, UniProt Q99607 1-663). Put shortly:
as §1

The next assay concerns the target T5, ELK4 (Homo sapiens, UniProt P28324-2 1-405).
T5 sequence: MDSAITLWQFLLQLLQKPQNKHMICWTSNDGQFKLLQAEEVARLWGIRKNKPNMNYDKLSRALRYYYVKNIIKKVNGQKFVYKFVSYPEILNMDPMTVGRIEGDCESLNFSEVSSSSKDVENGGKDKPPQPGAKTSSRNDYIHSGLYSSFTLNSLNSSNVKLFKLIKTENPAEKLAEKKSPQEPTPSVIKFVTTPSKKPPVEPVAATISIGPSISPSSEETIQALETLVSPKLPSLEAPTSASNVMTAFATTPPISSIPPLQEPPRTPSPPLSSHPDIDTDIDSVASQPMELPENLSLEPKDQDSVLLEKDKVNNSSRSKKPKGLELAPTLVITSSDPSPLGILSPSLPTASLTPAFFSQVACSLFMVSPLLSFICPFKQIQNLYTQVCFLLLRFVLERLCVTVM
The method, boiled down:
as §1

For the next assay, the target named is ETV1 (Homo sapiens, UniProt P50549 1-477). The method, boiled down:
as §1

The target of a further assay is T6, ERF (Homo sapiens, UniProt P50548 1-548).
T6 sequence: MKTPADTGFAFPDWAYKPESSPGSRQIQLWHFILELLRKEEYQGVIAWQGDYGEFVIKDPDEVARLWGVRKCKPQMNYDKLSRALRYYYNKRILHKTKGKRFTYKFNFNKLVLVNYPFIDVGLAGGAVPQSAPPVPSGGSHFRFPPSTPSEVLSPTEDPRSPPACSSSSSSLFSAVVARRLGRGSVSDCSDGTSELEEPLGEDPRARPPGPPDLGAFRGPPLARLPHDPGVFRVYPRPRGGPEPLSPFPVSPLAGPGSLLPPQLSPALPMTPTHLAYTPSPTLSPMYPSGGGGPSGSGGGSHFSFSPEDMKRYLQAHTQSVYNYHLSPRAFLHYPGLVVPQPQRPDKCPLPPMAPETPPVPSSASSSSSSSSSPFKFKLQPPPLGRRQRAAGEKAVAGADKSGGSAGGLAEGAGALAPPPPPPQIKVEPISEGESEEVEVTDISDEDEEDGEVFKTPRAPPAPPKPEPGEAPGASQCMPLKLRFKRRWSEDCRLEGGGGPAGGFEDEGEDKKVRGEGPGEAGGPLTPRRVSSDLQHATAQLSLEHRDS
Put shortly: as §1

For the next assay, the target named is T7, ETV3L (Homo sapiens, UniProt Q6ZN32 1-361).
T7 sequence: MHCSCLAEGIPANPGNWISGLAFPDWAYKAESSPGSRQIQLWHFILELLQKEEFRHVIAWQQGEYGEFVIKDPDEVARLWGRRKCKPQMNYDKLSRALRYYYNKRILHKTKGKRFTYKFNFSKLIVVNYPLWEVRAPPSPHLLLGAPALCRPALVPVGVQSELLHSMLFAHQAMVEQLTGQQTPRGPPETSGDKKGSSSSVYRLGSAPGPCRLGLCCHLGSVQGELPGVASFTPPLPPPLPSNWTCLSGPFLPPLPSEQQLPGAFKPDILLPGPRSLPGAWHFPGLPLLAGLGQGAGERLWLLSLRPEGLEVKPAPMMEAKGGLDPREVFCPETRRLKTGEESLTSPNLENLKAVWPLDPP
Put shortly:
as §1

A further assay deals with T8, ETS2 (Homo sapiens, UniProt P15036 1-469).
T8 sequence: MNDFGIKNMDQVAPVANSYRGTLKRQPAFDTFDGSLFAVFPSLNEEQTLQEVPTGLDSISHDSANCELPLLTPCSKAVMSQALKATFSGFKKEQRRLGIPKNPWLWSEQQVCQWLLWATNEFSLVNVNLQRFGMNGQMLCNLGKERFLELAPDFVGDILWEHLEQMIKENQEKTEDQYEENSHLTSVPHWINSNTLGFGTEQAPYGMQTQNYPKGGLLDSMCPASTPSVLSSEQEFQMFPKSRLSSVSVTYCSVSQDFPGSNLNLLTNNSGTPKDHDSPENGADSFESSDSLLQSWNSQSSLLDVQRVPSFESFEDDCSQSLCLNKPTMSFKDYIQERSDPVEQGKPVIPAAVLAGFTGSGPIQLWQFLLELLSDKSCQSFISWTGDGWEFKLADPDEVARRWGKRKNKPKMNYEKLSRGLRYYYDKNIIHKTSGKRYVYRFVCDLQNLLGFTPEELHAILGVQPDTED
Put shortly: as §1

The target of the next assay is T9, SPDEF (Homo sapiens, UniProt O95238 1-335).
T9 sequence: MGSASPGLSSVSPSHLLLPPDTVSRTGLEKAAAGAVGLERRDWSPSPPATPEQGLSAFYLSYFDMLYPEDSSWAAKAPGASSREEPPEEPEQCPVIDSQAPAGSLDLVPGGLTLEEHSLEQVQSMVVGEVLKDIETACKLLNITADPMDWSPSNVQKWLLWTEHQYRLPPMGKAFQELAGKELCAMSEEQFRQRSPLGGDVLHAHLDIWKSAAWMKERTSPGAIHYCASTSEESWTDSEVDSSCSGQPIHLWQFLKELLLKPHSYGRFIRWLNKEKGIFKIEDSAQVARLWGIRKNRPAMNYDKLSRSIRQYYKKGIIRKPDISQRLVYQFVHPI
Put shortly: as §1

Another assay deals with T10, ETV7 (Homo sapiens, UniProt Q9Y603 1-341).
T10 sequence: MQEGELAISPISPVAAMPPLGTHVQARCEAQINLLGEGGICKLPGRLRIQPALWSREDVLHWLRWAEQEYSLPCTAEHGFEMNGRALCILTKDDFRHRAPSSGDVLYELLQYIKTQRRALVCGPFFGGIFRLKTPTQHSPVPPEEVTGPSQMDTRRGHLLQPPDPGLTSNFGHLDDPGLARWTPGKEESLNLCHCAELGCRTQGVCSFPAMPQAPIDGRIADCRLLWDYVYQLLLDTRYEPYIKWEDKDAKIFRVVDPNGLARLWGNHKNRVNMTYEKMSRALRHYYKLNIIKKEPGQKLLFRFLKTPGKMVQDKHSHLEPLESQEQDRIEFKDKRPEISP
The method, boiled down:
as §1

In a further assay the target is T11, ETV3 (Homo sapiens, UniProt P41162-2 1-143).
T11 sequence: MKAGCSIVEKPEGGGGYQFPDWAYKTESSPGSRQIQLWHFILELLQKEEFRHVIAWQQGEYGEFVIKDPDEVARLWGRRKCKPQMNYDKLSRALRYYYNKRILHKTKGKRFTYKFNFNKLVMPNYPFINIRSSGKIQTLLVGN
Put shortly: as §1

ELF4, sequence (Q99607 whole entry): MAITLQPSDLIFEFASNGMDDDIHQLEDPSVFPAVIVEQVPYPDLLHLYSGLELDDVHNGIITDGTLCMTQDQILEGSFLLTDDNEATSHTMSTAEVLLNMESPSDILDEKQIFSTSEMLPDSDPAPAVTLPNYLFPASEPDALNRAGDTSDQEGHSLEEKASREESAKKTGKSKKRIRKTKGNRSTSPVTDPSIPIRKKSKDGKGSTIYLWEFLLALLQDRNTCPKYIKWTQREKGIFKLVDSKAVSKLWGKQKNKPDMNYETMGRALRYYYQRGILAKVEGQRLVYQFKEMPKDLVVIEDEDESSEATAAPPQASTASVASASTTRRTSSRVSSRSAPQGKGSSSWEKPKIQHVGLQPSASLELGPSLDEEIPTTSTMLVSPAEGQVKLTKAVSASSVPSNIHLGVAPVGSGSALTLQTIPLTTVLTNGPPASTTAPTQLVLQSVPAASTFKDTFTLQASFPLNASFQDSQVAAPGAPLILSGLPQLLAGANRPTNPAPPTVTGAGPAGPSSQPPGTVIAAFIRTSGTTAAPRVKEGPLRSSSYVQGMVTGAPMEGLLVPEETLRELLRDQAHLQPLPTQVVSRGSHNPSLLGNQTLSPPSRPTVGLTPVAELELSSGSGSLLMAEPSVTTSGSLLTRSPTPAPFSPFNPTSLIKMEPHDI
ELF1, sequence (P32519 whole entry): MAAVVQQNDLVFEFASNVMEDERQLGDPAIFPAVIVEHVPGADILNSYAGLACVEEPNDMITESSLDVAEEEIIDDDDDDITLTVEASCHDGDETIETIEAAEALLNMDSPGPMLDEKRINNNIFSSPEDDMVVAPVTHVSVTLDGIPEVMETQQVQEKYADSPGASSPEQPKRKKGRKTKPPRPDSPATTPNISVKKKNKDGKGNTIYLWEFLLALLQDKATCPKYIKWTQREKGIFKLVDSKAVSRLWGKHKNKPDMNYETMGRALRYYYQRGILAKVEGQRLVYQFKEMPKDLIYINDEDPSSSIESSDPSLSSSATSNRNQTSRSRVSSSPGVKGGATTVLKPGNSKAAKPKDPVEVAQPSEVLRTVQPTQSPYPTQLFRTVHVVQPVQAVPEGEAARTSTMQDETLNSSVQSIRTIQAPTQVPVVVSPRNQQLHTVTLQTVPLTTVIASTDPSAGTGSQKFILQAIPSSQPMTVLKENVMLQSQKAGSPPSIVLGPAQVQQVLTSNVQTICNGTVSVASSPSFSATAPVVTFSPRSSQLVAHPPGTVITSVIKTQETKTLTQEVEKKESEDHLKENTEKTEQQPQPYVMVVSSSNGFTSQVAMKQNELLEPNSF
ETV1, sequence (P50549 whole entry): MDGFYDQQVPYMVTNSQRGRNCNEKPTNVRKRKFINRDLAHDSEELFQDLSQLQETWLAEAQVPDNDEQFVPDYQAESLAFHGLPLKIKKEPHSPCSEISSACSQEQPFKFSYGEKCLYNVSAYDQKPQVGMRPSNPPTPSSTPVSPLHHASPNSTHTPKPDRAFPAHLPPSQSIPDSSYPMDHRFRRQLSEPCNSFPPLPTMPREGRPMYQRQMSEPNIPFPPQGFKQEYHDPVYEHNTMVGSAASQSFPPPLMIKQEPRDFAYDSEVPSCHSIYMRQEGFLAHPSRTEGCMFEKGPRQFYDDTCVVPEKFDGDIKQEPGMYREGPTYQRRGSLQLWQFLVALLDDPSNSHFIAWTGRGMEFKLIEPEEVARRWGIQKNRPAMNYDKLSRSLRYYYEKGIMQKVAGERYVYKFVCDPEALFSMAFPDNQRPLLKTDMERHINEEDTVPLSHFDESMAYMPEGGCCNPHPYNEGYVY
SPIB, sequence (Q01892 whole entry): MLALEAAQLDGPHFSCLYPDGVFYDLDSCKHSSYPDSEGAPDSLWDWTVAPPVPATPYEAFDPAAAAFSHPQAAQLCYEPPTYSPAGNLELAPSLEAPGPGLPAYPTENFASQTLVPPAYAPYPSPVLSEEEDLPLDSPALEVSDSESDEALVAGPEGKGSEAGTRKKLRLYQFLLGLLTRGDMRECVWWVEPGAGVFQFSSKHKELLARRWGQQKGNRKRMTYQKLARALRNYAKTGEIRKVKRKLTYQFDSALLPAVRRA

On to GATGGG, for which the binding signal was 1.03 fold enrichment (6-mer frequency, TF over GST control) in the assay with FLI1; 1.02 fold enrichment (6-mer frequency, TF over GST control) in the assay with ELK1; 1 fold enrichment (6-mer frequency, TF over GST control) with ELF1; 1.02 fold enrichment (6-mer frequency, TF over GST control) in the assay with EHF; 1.12 fold enrichment (6-mer frequency, TF over GST control) in the assay with SPIB; 1.08 fold enrichment (6-mer frequency, TF over GST control) with SPIC. In addition, the binding signal was 1.01 fold enrichment (6-mer frequency, TF over GST control) with ELF4; 1.01 fold enrichment (6-mer frequency, TF over GST control) in the assay with ELK4; 1.04 fold enrichment (6-mer frequency, TF over GST control) with ETV1; 1 fold enrichment (6-mer frequency, TF over GST control) in the assay with ERF; 1.02 fold enrichment (6-mer frequency, TF over GST control) in the assay with ETV3L; 1 fold enrichment (6-mer frequency, TF over GST control) in the assay with ETS2. The binding signal is 1.08 fold enrichment (6-mer frequency, TF over GST control) with SPDEF; 1.03 fold enrichment (6-mer frequency, TF over GST control) with ETV7; 1.04 fold enrichment (6-mer frequency, TF over GST control) in the assay with ETV3.
